Screening data deposited in PubChem BioAssay by Center for Chemical Genomics, University of Michigan.
This is a sample that favours compounds with a hit; in the whole collection about 0.93% have one here.
CDC25B-CDK2 inh = human CDC25B-CDK2/CyclinA binding inhibition; hit rate 0.72% among 94,000; AID 1259370; HTRF CDC25B-CDK2/CyclinA binding, anti-His/anti-Flag; active compounds read high; P30305+P24941; z-score (no concentration beside the values); in the data active means z-score above about 3.2
HIV TAR-Tat = HIV-1 TAR-Tat binding disruption. HIV-1 TAR RNA, Tat peptide displacement FRET; active compounds read high. z-score (test concentration not listed). hit rate 0.6% among 100,000. AID 1259389; active means z-score of 3 or more in at least 2 runs
* hit, by the source's call; . = no result shown.

SMILES	CDC25B-CDK2 inh	HIV TAR-Tat
COC(=O)c1sc2ccc(N)cc2c1OCC(C)C	3	-2.2
CCCN(Cc1cccs1)C(=O)Nc1cccc(Br)c1	1.4	-1.8
O=c1cc(CSc2nnc(-c3cccs3)o2)nc2sc(C3CCCCC3)nn12	-2	0.32
COc1ccc(Br)cc1CNC(=O)Cn1nc(C)n2c(cc3occc32)c1=O	12*	1.1
CCOC(=O)[C@H]1OC1C(=O)N[C@@H](CC(C)C)C(=O)NCCC(C)C (some centres not stated)	.	-1.8
Cc1cc(Cl)ccc1OCc1nc(-c2ccc(S(=O)(=O)N3CCCC3)cc2)no1	.	0.94
COc1ccc(N2CSC3=C(C#N)C(c4cccc(Br)c4)CC(=O)N3C2)c(OC)c1 (configuration not stated)	1.8	0.31
Clc1ccccc1-n1ncc2c1ncn1nc(-c3ccccc3)nc21	-2.4	6.9*
Fc1cc(F)cc(-c2noc3ncnc(NCc4cccc(Cl)c4)c23)c1	.	0.61
CC1CC(C)CN(C(=O)C(=O)Nc2ccc3nc4n(c(=O)c3c2)CCCCC4)C1 (configuration not stated)	-0.42	.
Cc1nc(-c2ccccc2)c(-c2ccccc2)s1	-0.54	1.7
COc1cccc2c1Oc1nc(-c3cc(Br)ccc3O)[nH]c(=O)c1C2	-0.82	18*
O=C1c2ccccc2S(=O)(=O)N1CC(O)COc1ccccc1 (configuration not stated)	-1.2	.
CCOc1c(Cl)cc(CNc2ncn[nH]2)cc1OC	-0.46	-0.89
Cc1nc(-c2ccc(C)c(S(=O)(=O)NCc3cccs3)c2)cs1	.	0.66
Cc1nn(CC(=O)NCCC(C)C)c(=O)c2cc3ccccc3n12	-0.78	1.5
Cc1c(NC(=O)NCCCN2CCOCC2)sc2nc3n(c(=O)c12)CCC(C)CC3 (configuration not stated)	10*	0.6
CC1CCC(NC(=O)C2(C)Cn3c(cc4occc43)C(=O)N2Cc2cccs2)CC1 (configuration not stated)	.	10*
Cc1ccccc1-c1nc2c3c(C)c(C)n(CCN(C)C)c3ncn2n1	-2	2.4
O=C(O)c1cc(-c2ccccc2)nc2ccccc12	-1.3	4.1
COc1cccc(/C=N/N(C)C2=NS(=O)(=O)c3cc([N+](=O)[O-])ccc32)c1O	-2.6	.
CSc1ccccc1NC(=O)C1(c2cccs2)CCOCC1	.	-0.06
Oc1ccccc1-c1nc(-c2cccs2)c(-c2cccs2)[nH]1	18*	-0.47
O=C1c2ccccc2-c2onc3c(N4CCOCC4)cc(NCCN4CCCC4)c1c23	-1.8	-5
CNc1nc2[nH]c(=O)cc(O)c2s1	1.8	-1.5
SMILES	CDC25B-CDK2 inh	HIV TAR-Tat
Cc1ccc(CS(=O)(=O)c2ncc(Cl)c(C(=O)Oc3ccc(C)cc3)n2)cc1	-1.3	-0.27
Cc1ccsc1CCN1CSC2=C(C#N)C(c3ccc(Cl)cc3)CC(=O)N2C1 (configuration not stated)	3.2*	2
COc1ccc(OC)c(C2CC(=O)N3CN(c4ccc(F)cc4)CSC3=C2C#N)c1 (configuration not stated)	4*	-2.1
Cc1ccc(/C(O)=C2/C(=O)C(=O)N(CC3CCCO3)C23C(=O)N(C)c2ccccc23)cc1F (configuration not stated)	0.18	16*
O=C(NCC(c1ccco1)N1CCCC1)c1ccc(Br)cc1 (configuration not stated)	-1.1	-1.5
Cc1ccc(/C=C/c2nn3c(-c4ccoc4C)nnc3s2)cc1	-1.3	0.92
CC1(C)OC(=O)C(=CNc2ccc(F)c(Cl)c2)C(=O)O1	-1.6	.
CN(/N=C/c1cc(Cl)cc(Cl)c1O)C(=S)SCc1c(F)cccc1Cl	-2	.
CC(C)C(=O)N(c1cc2sc(=O)oc2c2ccccc12)S(=O)(=O)c1cccs1	7*	0.5
COc1ccc(N2CSC3=C(C#N)C(c4cccs4)CC(=O)N3C2)cc1 (configuration not stated)	1.6	-0.62
CN1CCc2c(sc3c2C(=O)NC(c2ccc(O)c(O)c2)N3)C1 (configuration not stated)	-0.12	13*
Cc1ccc2oc(C(=O)Nc3sc4c(c3C(=O)NCc3ccco3)CCC4)cc(=O)c2c1	-0.74	-2.3
Clc1ccccc1-c1ccc(-c2nn3c(-c4ccco4)nnc3s2)o1	15*	0.54
CC(C)Cn1cc(NC(=O)NCCCN(C)c2ccccc2)c2ccccc2c1=O	19*	-0.7
N#CC1=C2SCC(O)(c3ccccc3)N2C(=O)CC1c1cccs1 (configuration not stated)	-2.3	.
Cc1cc(C)n(CCCO)c(=O)c1C#N	1	0.5
CCOc1ccccc1-n1c(=S)sc2c(=O)[nH]c(SCC(=O)N(CC)CC)nc21	-0.85	1.6
O=C1CCn2nc(-c3cccc(Cl)c3)cc2N1	-1.3	0.95
COc1cccc2c1Oc1[nH]c(-c3ccc(C(=O)O)cc3)nc(=S)c1C2	2.7	33*
COc1ccccc1/C=C/c1nc(C#N)c(N2CCCCC2)o1	-1.5	-0.87
COC(=O)c1sc2ccccc2c1Cl	1.3	1.9
O=C1Nc2c(C(=O)O)cccc2C1=O	1.4	21*
N#CC1=C2N=C(N)c3ccccc3N2C2=C(C(=O)CCC2)C1c1ccccc1F (configuration not stated)	18*	-5.2
Cn1nnnc1SCCCNCc1cc(Br)ccc1OCc1ccc(F)cc1	0.17	0.78
Cc1cc(C)c2c(=O)cc(C(=O)Nc3sc4c(c3C(=O)NCc3ccco3)CCC4)oc2c1	4*	2
SMILES	CDC25B-CDK2 inh	HIV TAR-Tat
COc1cc(OC)c(NC(=O)C(C)Sc2nnc(-c3ccoc3C)o2)cc1Cl (configuration not stated)	-0.34	1.7
N[C@@H](Cc1cnc[nH]1)C(=O)O	-0.77	.
NC1=NC(=O)C(C2(O)C(=O)Nc3ccccc32)S1 (configuration not stated)	.	0.33
O=C(NCCCO)Nc1ccc2snnc2c1	6.5*	1.5
COCCNC(=O)Nc1cc2ccc(OC)cc2n1C	-0.97	0.06
CC1(C)OC(=O)C(=Cc2ccc(OCc3ccc(F)cc3)c([N+](=O)[O-])c2)C(=O)O1	-1.6	.
CCC1CCCCN1CCCNC(=O)C1CCCN(S(=O)(=O)N2CCCCC2)C1 (configuration not stated)	.	4.5*
O=C1c2ccccc2-c2onc3c(N4CCOCC4)cc(NCCO)c1c23	0.79	-4.5
Cc1ncc(-c2ccc(C)c(S(=O)(=O)N(C)Cc3ccccc3)c2)o1	.	-0.07
COc1cc(C2CC(=O)N3CN(c4ccc(C)c(C)c4)CSC3=C2C#N)ccc1O (configuration not stated)	0.52	1.6
COc1cc2nc(Nc3ccc(F)cc3)nc(N)c2cc1OC	13*	1.6
COC(=O)[C@@]1(C)CC[C@]2(C)CC[C@]3(C)C(=CCC4[C@@]5(C)CCC(O)C(C)(C)C5CC[C@]43C)C2C1 (some centres not stated)	5.2*	.
O=c1c(O)c(-c2cc(O)c(O)c(O)c2)oc2cc(O)ccc12	.	19*
NC(=O)c1ccc(S(=O)(=O)N2CCOCC2)cc1	-0.1	.
CC(C)c1ccc(NC2c3ncccc3C(=O)N2Cc2cccs2)cc1 (configuration not stated)	.	1.2
O=C(CSc1ncnc2c1sc1cccc(F)c12)N1CCCCC1	.	-0.7
Cc1cc(-c2ccc(=O)[nH]n2)cc(S(=O)(=O)N2CCC(Cc3ccccc3)CC2)c1C	.	8.8*
